High-throughput results: PubChem BioAssay, several laboratories
RecA splice inh = Mtb RecA intein splicing inhibition; AID 2221; inhibition, % (test concentration not listed); cell-free RecA intein splicing, fluorescence; P9WHJ3; 290,000 compounds, 0.75% hits; in the data active means inhibition above about 30%; inconclusive means no clear call, values can overlap the other calls;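 further: 0% = vehicle wells and 100% = reference inhibitor control wells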
FadD28 binding = inhibitors of Mycobacterium tuberculosis FadD28 bisubstrate binding; 360,000 compounds, 0.22% hits; inhibition, % at 12.5 µM; FadD28 bisubstrate probe binding, fluorescence polarization; in the data active means inhibition above about 8.5%, passing the limit was not always enough; inconclusive means no clear call, values can overlap the other calls
Rv3671c protease = inhibits the M. tuberculosis serine protease Rv3671c; P9WHR9; inhibition, % at 5.96 µM; 320,000 compounds, 0.048% hits; AID 2606; in the data active means inhibition above about 38%;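 further: extracellular domain of Rv3671c used as enzyme; 0% = enzyme with DMSO and 100% = no enzyme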
TcdB inh = blocks C. difficile toxin B glycohydrolase activity. AID 652162. 350,000 compounds, 0.24% hits. P18177. TcdB glycohydrolase enzymatic assay, plate reader. inhibition, % at 9.99 µM; in the data active means inhibition above about 10%
BioA inh-1 = inhibitors of Mycobacterium tuberculosis BioA enzyme | inhibition, % at 9.99 µM | purified M. tuberculosis BioA enzyme, plate reader | 360,000 compounds, 0.096% hits | AID 602481; in the data active means inhibition above about 40%; inconclusive means no clear call, values can overlap the other calls
UGM FP inh = inhibitors of M. tuberculosis UDP-galactopyranose mutase; P9WIQ1; inhibition, % at 10 µM; purified UGM, fluorescence polarization probe displacement; AID 504406; 320,000 compounds, 0.06% hits; in the data active means inhibition above about 10%, passing the limit was not always enough; inconclusive means no clear call, values can overlap the other calls
BioA inh-2 = inhibitors of Mycobacterium tuberculosis BioA enzyme. shares compounds with BioA inh-1. purified BioA enzyme, plate reader, dose response. max activity, %. 310 tested, under 10 active. AID 651679;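 further: top concentration of the dilution series was 10 µM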
HepG2 cytotox = HepG2 viability loss. shares compounds with BioA inh-1. HepG2 cytotoxicity, plate reader. max activity, %. 310 tested, under 10 active. AID 651898
NIH3T3 tox 5 = kills NIH3T3 cells; shares compounds with BioA inh-1; NIH3T3 cytotoxicity, plate reader; activity change, negative = cytotoxicity, % at 26 µM; 310 tested, under 10 active; AID 651900
The depositor's hits bear a star; i = inactive; u = inconclusive; x = no result shown; [ ] = another dose, or the depositor's remark. Rows were chosen to be rich in hits. Some 0.97% of all compounds tested hit in one or more screens of this group. Unless noted, how the calls were made is not given here.

SMILES	RecA splice inh	FadD28 binding	Rv3671c protease	TcdB inh	BioA inh-1	UGM FP inh	BioA inh-2	HepG2 cytotox	NIH3T3 tox 5
O=C(COC(=O)c1cc(=O)[nH]c2ccccc12)c1ccccc1	-1	-5	3	1	-1	2	x	x	x
Cc1n[nH]c(C)c1N1C(=O)c2cccc3c(Br)ccc(c23)C1=O	-1	-2	3	x	1	2	x	x	x
CO[C@H]1CN(C)C(=O)c2cc(NC(C)=O)ccc2OC[C@H](C)N(S(=O)(=O)c2cn(C)cn2)C[C@H]1C	x	x	x	0	-2	x	x	x	x
O=C(C1CC1)N1CC[C@@H]2[C@H](CO)Nc3ccc(Br)cc3[C@@H]21	x	x	x	-1	85*	x	u	i	-5
Cc1nc2nc(SCC(=O)N3CCOCC3)nn2c(C)c1Cc1c(F)cccc1Cl	x	-1	4	x	94*	2	-9	-7	-13
CCn1c(=O)c(=O)n(CC)c2cc(S(=O)(=O)Nc3cc(C)ccc3C)ccc21	1	-1	1	0	42*	0	-11	-15	-16
CC1=CC2=NC(=O)/C(=C\c3cc(C)n(-c4ccccc4F)c3C)C(=N)N2O1	-5	-2	-20	4	41*	1	-5	44	-1
COc1ccc2c3c([nH]c2c1)[C@H](CO)N(Cc1ccc(F)cc1)CC31CN(Cc2ccccn2)C1	x	x	x	0	x	x	x	x	x
COc1cccc(NC(=O)N2C[C@H](O)COC[C@@H]3O[C@@H](CC(=O)N(C)C)CC[C@H]32)c1	x	x	x	-2	99*	x	17	i	4
O=C(c1cccc(F)c1)N1CC[C@@H]2[C@H]1c1cc(-c3cccc(F)c3)ccc1N[C@@H]2CO	x	x	x	x	73*	x	7	i	-11[23.5 µM]
O=S(=O)(N[C@@H]1CC[C@H](CCn2cc(C3(O)CCCC3)nn2)O[C@H]1CO)c1ccc(F)cc1	x	x	x	1	-3	x	x	x	x
CCCNC(=O)Nc1ccc2c(c1)OC[C@@H](C)N(C(C)=O)C[C@@H](C)[C@H](OC)CN(C)C2=O	x	x	x	-2	x	x	x	x	x
Cc1cc2c(c(=O)n1Cc1cccnc1)C(c1cccs1)C(C#N)=C(N)O2 (stereo unspecified)	0	1	1	x	64*	0	-8	22	8
O=C(c1ccc2c(c1)OCO2)N1CC[C@@H]2[C@H](CO)Nc3ccc(-c4ccc(F)cc4)cc3[C@@H]21	x	x	x	1	90*	x	-7	i	-13
COc1ccc(NC(=O)c2ccc(-n3cncn3)c([N+](=O)[O-])c2)cc1OC	-9	-1	2	2	66*	-3	-3	6	-2
Cc1ccccc1C1C2=C(Nc3[nH]n(-c4ccccc4)c(=O)c31)c1ccccc1C2=O (stereo unspecified)	x	x	-8	x	x	2	x	x	x
C=CCn1c(=O)[nH]c2nc3cc(N=CN(C)C)c(C)cc3nc2c1=O	-22	2	-13	0	-8	7	x	x	x
O=C(Nc1ccc(N2CCOCC2)c(Cl)c1)c1cccnc1	-3	-4	-4	x	47*	0	-3	-16	-6
O=C(C[C@@H]1C[C@H]2c3cc(NC(=O)CC4CC4)ccc3O[C@H]2[C@H](CO)O1)NCc1ccc2c(c1)OCO2	x	x	x	1	0	x	x	x	x
Cc1nc2sc(C(c3ccc(Cl)cc3)N3CCN(c4ccccc4F)CC3)c(O)n2n1 (stereo unspecified)	6	-3	-7	x	43*	-1	10	-5	-4
COC(=O)c1c(C(=O)OC)c(-c2ccc(OC)cc2)n2c1CS(=O)C2 (stereo unspecified)	3	1	-1	0	17	1	x	x	x
COc1ccccc1S(=O)(=O)N[C@H]1CC[C@H](CCNC(=O)C2CCC2)O[C@@H]1CO	x	x	x	-6	1	x	x	x	x
COC(=O)C1=C(C)Nc2sc(C(N)=O)c(N)c2C1c1ccncc1 (stereo unspecified)	-28	1	1	-2	76*	-1	-8	-16	4
N#Cc1ccc(-c2ccc3c(c2)[C@@H]2[C@@H](CCN2C(=O)c2ccc(F)cc2)[C@@H](CO)N3)cc1	x	x	x	x	40*	x	5	i	-6
C/C=C/c1ccc2c(c1)O[C@H](CN(C)C(=O)c1cnccn1)[C@H](C)CN([C@@H](C)CO)S2(=O)=O	x	x	x	-2	-2	x	x	x	x
SMILES	RecA splice inh	FadD28 binding	Rv3671c protease	TcdB inh	BioA inh-1	UGM FP inh	BioA inh-2	HepG2 cytotox	NIH3T3 tox 5
CNC(=O)C[C@@H]1CC[C@H]2[C@@H](COc3ccc(NC(=O)Nc4cccc(F)c4)cc3C(=O)N2C)O1	x	x	x	x	9	x	x	x	x
CC(=O)c1ccc(C(=O)N2CCCC(CO)(Cc3ccccc3C)C2)s1 (stereo unspecified)	1	-2	x	-2	54*	x	-7	-7	-4
COc1cccc(-c2ccc3c(c2)[C@H]2[C@H](CCN2C(=O)C2CCC2)[C@@H](CO)N3)c1	x	x	x	x	60*	x	-10	i	-2
O=C(c1ccc(F)cc1)N1CCCCN2[C@H](CO)[C@@H](c3ccc(-c4ccc(F)cc4)cc3)[C@H]2C1	x	x	x	-1	12	x	x	x	x
Cc1cccc(NC2=C/C(=N/S(=O)(=O)c3cccs3)c3ccccc3C2=O)c1	x	0	-107	x	x	1	x	x	x
Cc1ccc(NC(=O)CSc2nc(=O)n(CCCN3CCOCC3)c3c2CCCC3)cc1F	3	1	-1	1	47*	-1	2	9	7
O=C(CSc1ccc(Cl)cc1)Nc1ccc(C2SCCS2)cc1	-3	0	5	1	x	-4	x	x	x
COC(=O)[C@]1(Cc2ccccc2)N=C(c2ccc(OCCCO)cc2)O[C@@H]1c1ccccc1N=[N+]=[N-]	x	x	x	-2	0	x	x	x	x
COc1ccc(NC(=O)N[C@@H]2CC[C@@H](CCNC(=O)Cc3ccncc3)O[C@H]2CO)cc1	x	x	x	-1	-3	x	x	x	x
CCCc1c(OCCCOc2ccc(OCC(=O)O)cc2)ccc(C(C)=O)c1O	x	-6	-4	1	79*	0	-8	7	2
O=C(C1CC1)N1C[C@@H]2N[C@H](C1)C2c1ccc(-c2ccccc2F)cc1 (stereo partly specified)	x	x	x	-17	x	x	x	x	x
CC(=O)Nc1ccc2c(O)cc(S(=O)(=O)O)cc2c1	x	3	x	0	0	x	x	x	x
C[C@@H]1CN([C@@H](C)CO)C(=O)c2cc(NS(=O)(=O)c3cccs3)ccc2O[C@@H](C)CCCCO[C@@H]1CN(C)C(=O)CCC(F)(F)F	x	x	x	x	-8	x	x	x	x
COc1ccc2c3c([nH]c2c1)[C@@H](CO)N(C(=O)C1CC1)CC31CCN(C)CC1	x	x	x	-1	x	x	x	x	x
CO[C@H]1CN(C)C(=O)c2ccc(NC(C)=O)cc2OC[C@@H](C)N(C(=O)C2CCCCC2)C[C@H]1C	x	x	x	1	53*	x	-3	i	3
Cc1[nH][nH]c(=O)c1C(c1ccc(-c2cccc(C(=O)O)c2)o1)c1c(C)[nH][nH]c1=O	x	-1	-109	-1	x	2	x	x	x
COCCNC(=O)C[C@@H]1CC[C@@H]2[C@@H](COc3ccc(NC(=O)Nc4cccc(F)c4)cc3C(=O)N2C)O1	x	x	x	0	40*	x	8	i	2[23.5 µM]
Cc1ccccc1S(=O)(=O)NCC[C@H]1CC[C@@H](NC(=O)Nc2cccc(F)c2)[C@H](CO)O1	x	x	x	1	46*	x	-5	i	0
